Active and inactive are the calls of the source. Calls follow the shape of the dose curve; as a rule, active = well fitted curve in the direction sought with a large enough effect in the repeat runs; inconclusive = weak or mixed curves; inactive = flat fitted curve, though single readings scatter.
Assay: qHTS assay to test for compound auto fluorescence at 460 nm (blue) in HepG2 cell free culture (AID 720685)
Details: Cell-free culture medium, blue autofluorescence 405/460 nm; series mostly up to 91.3 µM; fluorescence, % of fluorescent control: at the top concentration
Text: U.S. Tox21 Program National Center for Advancing Translational Sciences [NCATS] NIH Chemical Genomics Center [NCGC] U.S. Environmental Protection Agency [EPA] National Institutes of Environmental Health Sciences [NIEHS] National Toxicology Program [NTP] U.S. Food and Drug Administration [FDA] Tox21 Assay Overview: Compound auto fluorescence often interferes with screening of the compound library against various biological targets and signaling pathways. Some of these compounds may have fluorophoric properties. Such properties may interfere with the assay outputs resulting in false positives and/or negatives. To decrease such complications and ensure the compound activities are relevant in terms of biological response, the Tox21 10K compound library was screened for auto fluorescence. From the fluorophores used as reporter signals in our screening assays, the auto fluorescence equivalencies of compounds against three fluorophores have been evaluated: Triamterene, Fluorescein and Rose Bengal sodium for blue, green and red fluorescence, respectively. The fluorescence intensities were measured using Excitation/Emission wavelengths at 405/460nm, 485/535nm and 540/590nm for blue, green and red labels, respectively. This assay includes the blue fluorescence data.
Tox21 Assay Protocol Summary: 5 uL of culture medium (MEM containing 10% FBS) per well was dispensed into black wall/clear bottom 1536-well plates using a Multidrop Combi Dispenser (ThermoFisher Scientific, Waltham, MA). After 23 nL compound or DMSO vehicle was transferred into assay plate by a pintool work station (Kalypsys, San Diego, CA), fluorescence intensities in the assay plates were measured by an Envision (PerkinElmer, Shelton, CT) plate reader using three labels for measuring blue, green and red fluorescence at […] 460, 535 and 590nm respectively.
% is scaled to controls: 0 for no effect and ±100 for the full control effect.

| SMILES | fluorescence, % of fluorescent control | outcome |
| --- | --- | --- |
| CCC(CC)CO | -0.298% (inactive) | – |
| C=C(C)C(=O)OCCOP(=O)(O)OCCOC(=O)C(=C)C | 0.0086% (inactive) | – |
| CC(=O)NCCCCCC(=O)O | -0.192% [at 46 µM] (inactive) | – |
| CCCOC(OCCC)OCCC | 0.032% (inactive) | – |
| CCOCCOCCOCC | -0.0168% (inactive) | – |
| Brc1ccc(-c2ccccc2)cc1 | 0.0212% (inactive) | – |
| NCCS | – | inactive |
| O=C(OCC1(COC(=O)c2cccnc2)CCCC(COC(=O)c2cccnc2)(COC(=O)c2cccnc2)C1O)c1cccnc1 | 0.0595% [at 46 µM] (inactive) | – |
| CC(C)NCC(O)COc1cccc2[nH]ccc12 (stereo not given) | 0.0054% [at 46 µM] (inactive) | – |
| CCOc1cc([N+](=O)[O-])c(OCC)cc1N1CCOCC1 | 0.0313% (inactive) | – |
| O=C(OCC(COC(=O)c1cccnc1)(COC(=O)c1cccnc1)COC(=O)c1cccnc1)c1cccnc1 | -0.0477% [at 46 µM] (inactive) | – |
| C=C(C)C1CCC(C)(O)CC1 (stereo not given) | 0.198% (inactive) | – |
| O=C(O)c1cc(Cl)cc([N+](=O)[O-])c1Cl | -0.106% (inactive) | – |
| CCNC(=O)C1CC(C)CCC1C(C)C (stereo not given) | 0.0041% (inactive) | – |
| COc1cc(NS(=O)(=O)c2ccc(N)cc2)nc(OC)n1 | -0.0655% [at 18.6 µM] (inactive) | – |
| CC(C)(C)OC(=O)c1ccc(O)cc1 | 0.0534% (inactive) | – |
| COc1ccc2c(c1)C(=O)N(CCc1ccc(S(=O)(=O)NC(=O)NC3CCCCC3)cc1)C(=O)C2(C)C | -0.0823% [at 18.6 µM] (inactive) | – |
| CC(=O)Nc1ccc(S(=O)(=O)Nc2ccc([N+](=O)[O-])cc2)cc1 | 0.0245% [at 46 µM] (inactive) | – |
| CCOC(=O)c1ccc(OC(=O)CCCCCN=C(N)N)cc1 | 0.0222% [at 18.6 µM] (inactive) | – |
| OCCCCC(O)CO (stereo not given) | 0.0813% (inactive) | – |

| SMILES | fluorescence, % of fluorescent control | outcome |
| --- | --- | --- |
| O=C(O)c1cc(Br)c(O)c(Br)c1 | 0.0253% (inactive) | – |
| CCO[Si](CCCS)(OCC)OCC | 0.0354% (inactive) | – |
| O=C(CCNNC(=O)c1ccncc1)NCc1ccccc1 | -0.0512% [at 46 µM] (inactive) | – |
| COc1ccc(S(=O)(=O)N2c3ccc(Cl)cc3[C@@](O)(c3ccccc3Cl)[C@H]2C(=O)N2CCC[C@@H]2C(N)=O)cc1OC | 0.0791% [at 46 µM] (inactive) | – |
| CCCC/C=C\CCCCCCCCCC=O | -0.0041% (inactive) | – |
| CCC(C)NC(N)=O (stereo not given) | -0.067% (inactive) | – |
| OCCC(F)(F)C(F)(F)C(F)(F)C(F)(F)C(F)(F)C(F)(F)C(F)(F)C(F)(F)F | -0.0583% (inactive) | – |
| O=C(NCCN1CCOCC1)c1ccc(Cl)cc1 | – | inactive |
| CCCCOCCOC(=O)COc1nc(Cl)c(Cl)cc1Cl | -0.0945% (inactive) | – |
| C[C@@H]1O[C@@H](O[C@@H]2[C@@H](O)[C@H](OCCc3ccc(O)c(O)c3)O[C@H](CO[C@@H]3O[C@H](CO)[C@@H](O)[C@H](O)[C@H]3O)[C@H]2OC(=O)/C=C/c2ccc(O)c(O)c2)[C@H](O)[C@H](O)[C@H]1O | 2.05% (inactive) | – |
| N#Cc1ccc(C(=O)O)cc1 | 0.215% (inactive) | – |
| CC(C)CC(=O)O | 0.0296% (inactive) | – |
| Nc1ccc([N+](=O)[O-])c(N)c1 | -0.497% (inactive) | – |
| CCOC(=O)[C@H](CCc1ccccc1)N[C@@H](C)C(=O)N1C(=O)N(C)C[C@H]1C(=O)O | -0.0003% [at 46 µM] (inactive) | – |
| CN(CCOc1ccc(NS(C)(=O)=O)cc1)CCc1ccc(NS(C)(=O)=O)cc1 | -0.024% [at 46 µM] (inactive) | – |
| CN(C)CCOCCO | 0.198% (inactive) | – |
| O=C(CCN1CCN(CCO)CC1)N1c2ccccc2Sc2ccc(C(F)(F)F)cc21 | -0.0009% [at 46 µM] (inactive) | – |
| Cc1ccc2c(c1)OCC(=O)CO2 | 0.0879% (inactive) | – |
| O=P(O)(O)OP(=O)(O)O | – | inactive |
| CC(COC(C)(C)C)OCCCO (stereo not given) | -0.121% (inactive) | – |

From PubChem BioAssay (Tox21)
